Measurements as given in article PMC7862700, “An all-to-all approach to the identification of sequence-specific readers for epigenetic DNA modifications on cytosine”.

How the values were obtained:
Test in all cases: DAPPL (digital affinity profiling via proximity ligation, sequencing); 10 mM Tris-HCl pH 7.5, 50 mM NaCl, 1 mM DTT, 4% glycerol, room temperature, 30 min; GST-TFs on glutathione beads, 16-mer random dsDNA library, 0.1% formaldehyde crosslink after washing; high values mean tight binding
Conditions in all cases: protein: recombinant; tags: N-terminal GST; dsDNA, one strand shown
FLI1 = target: T1, FLI1 (Homo sapiens, UniProt Q01543 1-452)
T1 sequence: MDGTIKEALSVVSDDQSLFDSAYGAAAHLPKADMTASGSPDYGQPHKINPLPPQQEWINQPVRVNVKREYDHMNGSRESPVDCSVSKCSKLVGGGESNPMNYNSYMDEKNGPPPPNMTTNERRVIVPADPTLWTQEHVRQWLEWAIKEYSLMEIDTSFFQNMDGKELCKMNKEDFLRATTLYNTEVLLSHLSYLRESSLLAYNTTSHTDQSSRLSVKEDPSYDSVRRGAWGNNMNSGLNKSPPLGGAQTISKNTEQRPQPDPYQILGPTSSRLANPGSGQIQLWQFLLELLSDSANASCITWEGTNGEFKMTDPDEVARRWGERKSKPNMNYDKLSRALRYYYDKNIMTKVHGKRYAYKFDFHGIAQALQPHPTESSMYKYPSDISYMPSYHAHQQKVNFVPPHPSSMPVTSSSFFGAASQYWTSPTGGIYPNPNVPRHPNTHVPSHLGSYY
Outline: (§1)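 After expression in yeast as GST fusions, human transcription factors were bound to glutathione beads, DNA-barcoded and mixed with a tag-only sample. The pools were incubated with 200 nmole of a 16-mer random double-stranded DNA library in Tris/NaCl/DTT/glycerol buffer (30 min, room temperature), washed and crosslinked with 0.1% formaldehyde. Proximity ligation with BsaI/T4 ligase ran for 1 h at 37 °C, before PCR amplification and sequencing on an Illumina NextSeq500. Binding signal is a hexamer's read frequency for a factor divided by its frequency for the tag-only sample.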

ELK1 = target: T2, ELK1 (Homo sapiens, UniProt P19419 1-428)
T2 sequence: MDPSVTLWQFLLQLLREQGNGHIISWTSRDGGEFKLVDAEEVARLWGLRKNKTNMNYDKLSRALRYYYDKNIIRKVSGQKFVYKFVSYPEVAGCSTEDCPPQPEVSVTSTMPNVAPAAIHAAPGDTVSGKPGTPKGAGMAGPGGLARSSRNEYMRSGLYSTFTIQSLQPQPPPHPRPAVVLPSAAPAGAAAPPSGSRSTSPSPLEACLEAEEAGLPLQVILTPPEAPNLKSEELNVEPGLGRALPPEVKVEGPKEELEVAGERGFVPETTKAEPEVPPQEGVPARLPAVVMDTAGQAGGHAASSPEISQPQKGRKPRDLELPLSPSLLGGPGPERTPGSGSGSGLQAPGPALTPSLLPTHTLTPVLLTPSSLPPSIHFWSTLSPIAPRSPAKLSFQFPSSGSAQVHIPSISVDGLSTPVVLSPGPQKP
Outline: as §1

GABPA = target: T3, GABPA (Homo sapiens, UniProt Q06546 1-454)
T3 sequence: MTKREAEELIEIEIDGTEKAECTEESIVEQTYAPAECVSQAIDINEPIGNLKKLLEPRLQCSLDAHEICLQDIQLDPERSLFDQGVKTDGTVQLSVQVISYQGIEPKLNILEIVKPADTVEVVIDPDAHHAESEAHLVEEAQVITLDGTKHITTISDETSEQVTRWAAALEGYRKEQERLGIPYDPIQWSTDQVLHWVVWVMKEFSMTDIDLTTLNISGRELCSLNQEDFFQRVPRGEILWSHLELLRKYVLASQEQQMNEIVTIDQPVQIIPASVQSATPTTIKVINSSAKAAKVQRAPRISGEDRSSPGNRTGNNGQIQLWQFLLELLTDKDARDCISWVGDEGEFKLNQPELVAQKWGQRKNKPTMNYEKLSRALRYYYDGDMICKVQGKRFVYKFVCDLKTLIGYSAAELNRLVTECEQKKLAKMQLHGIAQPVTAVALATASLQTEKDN
Outline: as §1

ERG = target: T4, ERG (Homo sapiens, UniProt P11308 1-479)
T4 sequence: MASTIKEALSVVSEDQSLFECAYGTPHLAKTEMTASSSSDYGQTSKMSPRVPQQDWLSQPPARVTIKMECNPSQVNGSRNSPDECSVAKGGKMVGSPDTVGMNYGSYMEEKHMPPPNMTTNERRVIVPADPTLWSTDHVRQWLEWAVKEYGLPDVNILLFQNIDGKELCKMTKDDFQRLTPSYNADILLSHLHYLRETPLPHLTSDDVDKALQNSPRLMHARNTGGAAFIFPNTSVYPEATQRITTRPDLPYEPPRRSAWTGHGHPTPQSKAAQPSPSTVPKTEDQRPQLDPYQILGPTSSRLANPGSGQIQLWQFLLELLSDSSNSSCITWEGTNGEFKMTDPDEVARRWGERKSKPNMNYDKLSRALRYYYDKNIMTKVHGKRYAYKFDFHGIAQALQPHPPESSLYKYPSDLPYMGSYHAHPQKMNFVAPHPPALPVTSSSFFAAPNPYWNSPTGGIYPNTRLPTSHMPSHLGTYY
Outline: as §1

ELF1 = ELF1 (Homo sapiens, UniProt P32519 1-619)
ELF1, sequence (P32519 whole entry): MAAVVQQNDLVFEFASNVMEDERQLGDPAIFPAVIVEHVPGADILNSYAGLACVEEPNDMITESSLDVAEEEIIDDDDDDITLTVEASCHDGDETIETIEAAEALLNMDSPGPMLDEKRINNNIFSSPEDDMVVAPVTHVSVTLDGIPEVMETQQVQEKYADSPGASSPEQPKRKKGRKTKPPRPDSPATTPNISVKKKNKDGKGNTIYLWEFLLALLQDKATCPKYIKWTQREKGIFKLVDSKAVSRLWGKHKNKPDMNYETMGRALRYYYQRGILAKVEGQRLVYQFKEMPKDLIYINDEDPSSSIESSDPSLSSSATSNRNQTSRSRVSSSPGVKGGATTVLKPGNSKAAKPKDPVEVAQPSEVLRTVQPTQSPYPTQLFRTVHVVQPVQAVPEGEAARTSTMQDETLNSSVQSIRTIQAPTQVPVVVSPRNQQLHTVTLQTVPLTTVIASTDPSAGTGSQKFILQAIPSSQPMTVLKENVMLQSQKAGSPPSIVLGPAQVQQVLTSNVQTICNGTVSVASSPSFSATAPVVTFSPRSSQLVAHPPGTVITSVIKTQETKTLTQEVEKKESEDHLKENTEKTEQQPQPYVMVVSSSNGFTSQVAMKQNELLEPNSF
Outline: as §1

EHF = target: T5, EHF (Homo sapiens, UniProt Q9NZC4 1-300)
T5 sequence: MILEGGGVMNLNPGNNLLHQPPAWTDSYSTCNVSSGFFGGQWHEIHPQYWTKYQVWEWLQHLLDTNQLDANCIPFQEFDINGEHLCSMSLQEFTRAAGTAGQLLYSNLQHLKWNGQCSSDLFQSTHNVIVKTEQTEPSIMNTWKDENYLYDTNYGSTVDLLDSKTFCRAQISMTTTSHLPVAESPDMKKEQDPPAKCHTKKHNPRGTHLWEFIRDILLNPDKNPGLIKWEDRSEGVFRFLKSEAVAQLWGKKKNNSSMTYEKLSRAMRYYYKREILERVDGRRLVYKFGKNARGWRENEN
Outline: as §1

SPI1 = SPI1 (Homo sapiens, UniProt P17947 1-270)
Outline: as §1

SPIB = SPIB (Homo sapiens, UniProt Q01892 1-262)
SPIB, sequence (Q01892 whole entry): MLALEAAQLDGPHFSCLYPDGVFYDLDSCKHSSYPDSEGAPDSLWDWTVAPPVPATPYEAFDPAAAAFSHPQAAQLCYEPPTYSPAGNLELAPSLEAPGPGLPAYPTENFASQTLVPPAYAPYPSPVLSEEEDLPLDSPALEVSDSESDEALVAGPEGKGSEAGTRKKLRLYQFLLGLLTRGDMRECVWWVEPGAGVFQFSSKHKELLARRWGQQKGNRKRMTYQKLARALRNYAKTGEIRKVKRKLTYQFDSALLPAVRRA
Outline: as §1

ELK3 = target: T6, ELK3 (Homo sapiens, UniProt P41970 1-407)
T6 sequence: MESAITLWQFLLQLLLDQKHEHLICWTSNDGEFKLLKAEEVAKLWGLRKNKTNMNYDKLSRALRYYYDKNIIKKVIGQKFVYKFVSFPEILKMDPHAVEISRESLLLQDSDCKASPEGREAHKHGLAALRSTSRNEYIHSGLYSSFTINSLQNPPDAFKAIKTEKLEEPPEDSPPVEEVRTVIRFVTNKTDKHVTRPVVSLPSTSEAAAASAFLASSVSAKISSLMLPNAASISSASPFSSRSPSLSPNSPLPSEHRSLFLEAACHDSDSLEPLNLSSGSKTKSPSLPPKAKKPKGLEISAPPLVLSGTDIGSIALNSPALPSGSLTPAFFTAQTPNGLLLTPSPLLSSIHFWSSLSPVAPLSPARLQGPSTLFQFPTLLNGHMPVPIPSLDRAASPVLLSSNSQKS
Outline: as §1

TGTTCA
binding signal (FLI1): 1.11 fold enrichment (6-mer frequency, TF over GST control) | binding signal (ELK1): 1.31 fold enrichment (6-mer frequency, TF over GST control) | binding signal (GABPA): 1.21 fold enrichment (6-mer frequency, TF over GST control) | binding signal (ERG): 1.19 fold enrichment (6-mer frequency, TF over GST control) | binding signal (ELF1): 1.18 fold enrichment (6-mer frequency, TF over GST control) | binding signal (EHF): 1.23 fold enrichment (6-mer frequency, TF over GST control) | binding signal (SPI1): 1.3 fold enrichment (6-mer frequency, TF over GST control) | binding signal (SPIB): 1.17 fold enrichment (6-mer frequency, TF over GST control) | binding signal (ELK3): 1.37 fold enrichment (6-mer frequency, TF over GST control)

TTGTAC
binding signal (FLI1): 1.37 fold enrichment (6-mer frequency, TF over GST control) | binding signal (ELK1): 1.51 fold enrichment (6-mer frequency, TF over GST control) | binding signal (GABPA): 1.32 fold enrichment (6-mer frequency, TF over GST control) | binding signal (ERG): 1.33 fold enrichment (6-mer frequency, TF over GST control) | binding signal (ELF1): 1.41 fold enrichment (6-mer frequency, TF over GST control) | binding signal (EHF): 1.33 fold enrichment (6-mer frequency, TF over GST control) | binding signal (SPI1): 1.39 fold enrichment (6-mer frequency, TF over GST control) | binding signal (SPIB): 1.44 fold enrichment (6-mer frequency, TF over GST control) | binding signal (ELK3): 1.18 fold enrichment (6-mer frequency, TF over GST control)

CGACGC
binding signal (FLI1): 1.11 fold enrichment (6-mer frequency, TF over GST control) | binding signal (ELK1): 1.11 fold enrichment (6-mer frequency, TF over GST control) | binding signal (GABPA): 1.04 fold enrichment (6-mer frequency, TF over GST control) | binding signal (ERG): 1.05 fold enrichment (6-mer frequency, TF over GST control) | binding signal (ELF1): 1.16 fold enrichment (6-mer frequency, TF over GST control) | binding signal (EHF): 1.06 fold enrichment (6-mer frequency, TF over GST control) | binding signal (SPI1): 1.06 fold enrichment (6-mer frequency, TF over GST control) | binding signal (SPIB): 1.08 fold enrichment (6-mer frequency, TF over GST control) | binding signal (ELK3): 1.01 fold enrichment (6-mer frequency, TF over GST control)

CATCAC
binding signal (FLI1): 1.1 fold enrichment (6-mer frequency, TF over GST control) | binding signal (ELK1): 1.1 fold enrichment (6-mer frequency, TF over GST control) | binding signal (GABPA): 1.18 fold enrichment (6-mer frequency, TF over GST control) | binding signal (ERG): 1.15 fold enrichment (6-mer frequency, TF over GST control) | binding signal (ELF1): 1.19 fold enrichment (6-mer frequency, TF over GST control) | binding signal (EHF): 1.13 fold enrichment (6-mer frequency, TF over GST control) | binding signal (SPI1): 1.11 fold enrichment (6-mer frequency, TF over GST control) | binding signal (SPIB): 1.11 fold enrichment (6-mer frequency, TF over GST control) | binding signal (ELK3): 1.05 fold enrichment (6-mer frequency, TF over GST control)

AAGTAG
binding signal (FLI1): 1.12 fold enrichment (6-mer frequency, TF over GST control) | binding signal (ELK1): 1.21 fold enrichment (6-mer frequency, TF over GST control) | binding signal (GABPA): 1.2 fold enrichment (6-mer frequency, TF over GST control) | binding signal (ERG): 1.24 fold enrichment (6-mer frequency, TF over GST control) | binding signal (ELF1): 1.15 fold enrichment (6-mer frequency, TF over GST control) | binding signal (EHF): 1.23 fold enrichment (6-mer frequency, TF over GST control) | binding signal (SPI1): 1.35 fold enrichment (6-mer frequency, TF over GST control) | binding signal (SPIB): 1.13 fold enrichment (6-mer frequency, TF over GST control) | binding signal (ELK3): 1.26 fold enrichment (6-mer frequency, TF over GST control)

CTTGTG
binding signal (FLI1): 1.57 fold enrichment (6-mer frequency, TF over GST control) | binding signal (ELK1): 1.58 fold enrichment (6-mer frequency, TF over GST control) | binding signal (GABPA): 1.45 fold enrichment (6-mer frequency, TF over GST control) | binding signal (ERG): 1.45 fold enrichment (6-mer frequency, TF over GST control) | binding signal (ELF1): 1.46 fold enrichment (6-mer frequency, TF over GST control) | binding signal (EHF): 1.44 fold enrichment (6-mer frequency, TF over GST control) | binding signal (SPI1): 1.46 fold enrichment (6-mer frequency, TF over GST control) | binding signal (SPIB): 1.68 fold enrichment (6-mer frequency, TF over GST control) | binding signal (ELK3): 1.6 fold enrichment (6-mer frequency, TF over GST control)

TCCCGA
binding signal (FLI1): 1.39 fold enrichment (6-mer frequency, TF over GST control) | binding signal (ELK1): 1.23 fold enrichment (6-mer frequency, TF over GST control) | binding signal (GABPA): 1.47 fold enrichment (6-mer frequency, TF over GST control) | binding signal (ERG): 1.27 fold enrichment (6-mer frequency, TF over GST control) | binding signal (ELF1): 1.31 fold enrichment (6-mer frequency, TF over GST control) | binding signal (EHF): 1.36 fold enrichment (6-mer frequency, TF over GST control) | binding signal (SPI1): 1.37 fold enrichment (6-mer frequency, TF over GST control) | binding signal (SPIB): 1.41 fold enrichment (6-mer frequency, TF over GST control) | binding signal (ELK3): 1.35 fold enrichment (6-mer frequency, TF over GST control)

ACTCTA
binding signal (FLI1): 1.42 fold enrichment (6-mer frequency, TF over GST control) | binding signal (ELK1): 1.46 fold enrichment (6-mer frequency, TF over GST control) | binding signal (GABPA): 1.52 fold enrichment (6-mer frequency, TF over GST control) | binding signal (ERG): 1.39 fold enrichment (6-mer frequency, TF over GST control) | binding signal (ELF1): 1.52 fold enrichment (6-mer frequency, TF over GST control) | binding signal (EHF): 1.56 fold enrichment (6-mer frequency, TF over GST control) | binding signal (SPI1): 1.5 fold enrichment (6-mer frequency, TF over GST control) | binding signal (SPIB): 1.45 fold enrichment (6-mer frequency, TF over GST control) | binding signal (ELK3): 1.38 fold enrichment (6-mer frequency, TF over GST control)
